Results: PMC4336329 (PLoS ONE, 2015)
The whole screen tested about 310,000 compounds, of which about 14,000 (4.5%) showed an effect of 50% or more. The effect is printed as a negative number. The entries come from a sample that favours strong results as a whole.

What follows are compounds tested against human ether-à-go-go-related gene (hERG) potassium channel (human, UniProt Q12809) (assay: primary screen, population patch clamp on CHO cells stably expressing hERG; higher = less effect of the substance).
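Further: peak tail current of the secondary pulse compared with the same well before compound.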

human ether-à-go-go-related gene (hERG) potassium channel, sequence (Q12809 whole entry, looked up): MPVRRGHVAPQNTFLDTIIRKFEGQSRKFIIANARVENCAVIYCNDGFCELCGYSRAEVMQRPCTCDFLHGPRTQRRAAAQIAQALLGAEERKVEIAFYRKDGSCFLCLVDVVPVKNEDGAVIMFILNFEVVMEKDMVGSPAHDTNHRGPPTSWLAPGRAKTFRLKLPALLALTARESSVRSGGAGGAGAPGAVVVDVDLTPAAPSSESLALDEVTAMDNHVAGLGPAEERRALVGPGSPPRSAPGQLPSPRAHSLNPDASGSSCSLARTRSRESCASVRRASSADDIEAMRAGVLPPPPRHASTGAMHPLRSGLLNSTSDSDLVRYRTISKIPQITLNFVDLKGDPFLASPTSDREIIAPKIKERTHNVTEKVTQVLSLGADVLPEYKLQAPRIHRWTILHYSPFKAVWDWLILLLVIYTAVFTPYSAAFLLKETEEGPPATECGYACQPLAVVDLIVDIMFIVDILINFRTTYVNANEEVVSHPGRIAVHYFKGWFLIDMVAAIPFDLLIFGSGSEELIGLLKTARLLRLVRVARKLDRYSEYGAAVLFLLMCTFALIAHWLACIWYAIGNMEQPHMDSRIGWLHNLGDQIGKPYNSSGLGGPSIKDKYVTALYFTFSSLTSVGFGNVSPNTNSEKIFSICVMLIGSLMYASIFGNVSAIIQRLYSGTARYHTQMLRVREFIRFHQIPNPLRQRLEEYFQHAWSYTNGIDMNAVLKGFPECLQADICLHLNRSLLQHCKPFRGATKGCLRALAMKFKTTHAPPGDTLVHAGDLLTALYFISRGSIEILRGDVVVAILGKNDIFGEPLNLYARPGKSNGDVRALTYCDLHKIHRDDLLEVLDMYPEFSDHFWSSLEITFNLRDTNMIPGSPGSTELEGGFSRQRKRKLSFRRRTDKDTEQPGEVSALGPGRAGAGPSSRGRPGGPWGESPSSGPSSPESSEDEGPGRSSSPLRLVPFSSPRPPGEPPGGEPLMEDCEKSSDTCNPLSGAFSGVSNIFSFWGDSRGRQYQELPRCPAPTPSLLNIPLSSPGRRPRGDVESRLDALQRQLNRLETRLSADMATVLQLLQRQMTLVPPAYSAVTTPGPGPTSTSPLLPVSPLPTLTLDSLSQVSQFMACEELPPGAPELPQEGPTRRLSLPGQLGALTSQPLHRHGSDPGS

| Compound | hERG current change (%, negative = inhibition) at 10uM |
| --- | --- |
| Cc1ccc(N(CC(O)CN2CCCCC2)S(=O)(=O)c2ccc(C)cc2)cc1 (centres unmarked) | 13.8% |
| CCOC(=O)CC(NC(=O)c1cc2cccc(OC)c2oc1=O)c1cccc([N+](=O)[O-])c1 (centres unmarked) | -23% |
| CCOC(=O)N1CCC(NC(=O)C2CCCN(C(=O)c3cc4sccc4n3C)C2)CC1 (centres unmarked) | -5.34% |
| O=C(N/N=C/c1ccc(Br)cc1)c1cc[n+](Cc2ccccc2)cc1.[Cl-] | -10.7% |
| CN(C)C1=NC[C@H](Cc2ccccc2)N1CCc1ccc(F)cc1 | -60.6% |
| COc1cccc(CSc2nc3nc(C)cc(C)n3n2)c1 | -4.72% |
| Cc1ccc(C(=O)Nc2cccc(C(F)(F)F)c2)cc1NC(=O)c1nccnc1N | 8.61% |
| Cc1c(CN2CC[C@@H](N3CCN(c4ccccn4)CC3)[C@H](O)C2)[nH]c2ccc(F)cc12 | -60.9% |
| COCCNCCCOc1ccc(Br)cc1Cl.O=C(O)C(=O)O | -31.8% |
| O=C1OCCN1C(=O)[C@H]1[C@H](c2ccc(Cl)cc2)C(c2cccc(Cl)c2)=NN1c1ccccc1 | 14% |
| CCC(=NCCc1ccccc1)c1c(O)[nH]c(=O)[nH]c1=O | 10.1% |
| Cc1nc(=O)c(-c2ccccc2)c(C)n1-c1ccc(O)cc1 | 9.6% |
| CCC(c1nnnn1CCc1ccccc1)N1CCN(C(=O)c2ccco2)CC1.Cl (centres unmarked) | -28% |
| NS(=O)(=O)c1ccc(CCNC(=O)CNS(=O)(=O)c2cccc(Br)c2)cc1 | 13.2% |
| CCC1(c2ccccc2)NC(=O)N(CC(=O)Nc2cc(S(=O)(=O)N3CCCCC3)ccc2OC(C)C)C1=O (centres unmarked) | -5.02% |
| O=C(NCC1CCCO1)c1cc(-c2ccc(F)cc2)no1 (centres unmarked) | 0.634% |
| CCOc1cc(CN2CCN(CCc3ccccc3)C(CCO)C2)ccc1OC (centres unmarked) | -66.5% |
| CCN(CC)S(=O)(=O)c1ccc(OC)c(NC(=O)c2ccc([N+](=O)[O-])cc2)c1 | -34.9% |
| O=C1c2ccccc2N2C(=O)c3ccccc3[C@H]2N1c1ccccc1 | -22.4% |
| N#Cc1ccc(OCC(=O)N(C2CCCCC2)C2CCS(=O)(=O)C2)cc1 (centres unmarked) | -50.1% |
| CCN(CC)CCNC(=O)c1ccc(NC(=O)c2ccc(F)cc2)cc1 | -43.6% |
| CC(CN1CCN(C/C=C/c2ccccc2)CC1)c1ccccc1.O=C(O)C(=O)O (centres unmarked) | -59.6% |

| Compound | hERG current change (%, negative = inhibition) at 10uM |
| --- | --- |
| CCOc1ccccc1N1CCN(C/C=C/c2ccc(N(C)C)cc2)CC1 | -60.1% |
| O=C(CCC1=NS(=O)(=O)c2ccccc2N1)NC1CCCCCCC1 | 2.57% |
| CC(=O)NC1CC2CCCC(C1)N2Cc1ccc(C)cc1 (centres unmarked) | -30.5% |
| CCC(=O)c1cn(Cc2ccccc2C#N)c2ccccc12 | -24.2% |
| COc1ccccc1N1CCN(S(=O)(=O)c2ccc(-n3cnnn3)cc2)CC1 | -72% |
| Cc1cc(C)n2cc(CSc3nc4cc(Cl)ccc4o3)nc2n1 | -68.1% |
| CCOc1ccc(-n2c(C)cc(C(=O)NS(=O)(=O)c3ccc(C)cc3)c2C)cc1 | -32.3% |
| Cl.c1ccc2c(c1)oc1c(NCCCN3CCOCC3)ncnc12 | -22.4% |
| CCCCc1nnc(NC(=O)C23CC4CC(CC(NC(C)=O)(C4)C2)C3)s1 | -1.81% |
| CCOC(=O)CNC(=O)CSc1nnc(-c2cccc(OC)c2)n1CC | 7.24% |
| Cc1cc2oc(=O)cc(CN3CCCCC3)c2cc1O | -1.42% |
| CCOc1ccc(Cn2nnc(C(=O)NCc3ccc(OC)cc3)c2N)cc1 | 6.41% |
| CS(=O)(=O)Nc1ccc(C(=O)N2CCCC2)cc1 | -7.75% |
| COc1cc(/C=N/NC(=O)C2CCN(CC(O)COCc3ccccc3)CC2)ccc1O (centres unmarked) | -78.1% |
| COc1ccc(OC)c(CN2CCC(C(=O)N(C)CCc3ccc(OC)c(OC)c3)CC2)c1.O=C(O)C(=O)O | -11.5% |
| C(=C\c1ccccc1)/CSc1nnc(-c2ccccn2)n1Cc1ccco1 | -50.9% |
| O=c1c2[nH]c3ccccc3c2ncn1CCCn1ccnc1 | -41.8% |
| C/C(=N\NC(=O)CC(C)C)c1ccc(Cl)c(Cl)c1 | 30.7% |
| O=C(NCCN1CCOCC1)c1cc(Sc2cccc(Cl)c2)nc2ccccc12 | -77.2% |
| COC(=O)c1ccc(N)cc1O | 22% |
| CCOC(=O)c1cc2c(=O)n3ccccc3nc2n(CCCOC)c1=NC(C)=O | -27.5% |
| Cc1ccc(C)c(CN2CCC(CNC(=O)Nc3ccc(C)c(F)c3)CC2)c1 | -27.5% |

| Compound | hERG current change (%, negative = inhibition) at 10uM |
| --- | --- |
| CCCCN(CC)Cc1ccc(CNC(=S)Nc2ccc(C)cc2Cl)o1 | -32.1% |
| Clc1ccc(CNc2ncccn2)cc1 | 13.5% |
| COc1cc(NC(C)=O)c2ncccc2c1[N+](=O)[O-] | -5.4% |
| NC(=S)NC1CC2CC1C1C=CCC21 (centres unmarked) | 6.66% |
| COc1ccc(CN2CCN(C(C)C)C(CCO)C2)cc1Cn1cncn1 (centres unmarked) | 34.1% |
| CCOC(=O)c1ccc(NS(=O)(=O)c2c(C)nc3sccn3c2=O)cc1 | 1.63% |
| O=C(NCc1ccccc1)C1CCCN(S(=O)(=O)c2ccc(Br)cc2)C1 (centres unmarked) | 23.4% |
| c1ccc2c(OCCCCN3CCCC3)cccc2c1 | -27.1% |
| Cn1c(CN2CCN(C(=O)c3ccccc3)CC2)nc2cc([N+](=O)[O-])ccc21 | -67.3% |
| COc1ccc(Cc2nc3ccc(C(=O)NCCSC)cc3o2)cc1 | 6.36% |
| O=C(Nc1ccccc1Cl)c1ccc2c(=O)n3c(nc2c1)CCC3 | -6.14% |
| CCOC(=O)c1c(N2CCN(c3ccccc3)CC2)cc(C)nc1C.O=C([O-])C(=O)[O-] | -72% |
| Cc1ccc(C(=O)c2coc3ccc(O)cc23)cc1 | 23.2% |
| CCNC(=O)CSc1nnc(-c2ccccc2)n1-c1ccc(OCC)cc1 | -62.8% |
| COc1ccccc1CN1CCCC(N2CCN(c3ccccc3OC)CC2)C1 (centres unmarked) | -11.9% |
| C=CCNC(=S)Nc1ccc(N(C)C)cc1 | -6% |
| COc1cc(C(=O)Nc2cc(C(F)(F)F)ccc2N2CCOCC2)ccc1O | -26.6% |
| COc1cc2c(cc1OC)C(c1cccc(C)c1)CC(=O)N2 (centres unmarked) | -10.5% |
| O=c1c2cc(NC(=S)N3CCC(N4CCCCC4)CC3)ccc2nc2n1CCCCC2 | -3.94% |
| COc1ccc(Cl)cc1S(=O)(=O)N1CCC(C(=O)NCc2ccccn2)CC1 | -7.12% |
| O=C(Nc1nc(COc2ccccc2)cs1)c1ccccc1F | 24.9% |
| COc1ccc([C@H]2/C=C\CN(S(=O)(=O)c3ccc4ccccc4c3)[C@@H](C)C(=O)N2Cc2ccc(F)cc2)cc1 | 6.43% |

| Compound | hERG current change (%, negative = inhibition) at 10uM |
| --- | --- |
| CCOc1ccccc1C(=O)Nc1cnn(Cc2ccc(F)cc2)c1 | -58.8% |
| CC1(C)Cc2c(cnn2-c2cccc(F)c2)C(NC(=O)CCc2cnccn2)C1 (centres unmarked) | -28.4% |
| CCC(C)(C(=O)NC1CCCCC1)N(C(=O)CC1NC(=O)NC1=O)c1c(C)n(C)n(-c2ccccc2)c1=O (centres unmarked) | 12.8% |
| CC1CCCC(C)N1CCCNC(=O)Cn1c(=O)c2cccn2c2cccnc21 (centres unmarked) | 2.77% |
| CCOC(=O)c1cn(Cc2ccc(C)cc2)c2cc(F)ccc2c1=O | -10.9% |
| O=C(NCCc1ccccc1)c1cccc(Br)c1 | 2.53% |
| CN(NC(=O)c1ccccc1Cl)c1ncc(C(F)(F)F)cc1Cl | -1.95% |
| COc1ccccc1Nc1nc(N)nc(CSC(=S)N2CCCCC2C)n1 (centres unmarked) | -5.64% |
| CC/C(O)=C1\C(=O)CC(c2ccccc2)CC1=NCCC(=O)O (centres unmarked) | 15.6% |
| COc1ccc2cc(Br)ccc2c1CC(=O)NC(C)(C)C | 17.3% |
| CNc1nc(NCCOC23CC4CC(CC(C4)C2)C3)nc(OCC(F)(F)F)n1 | 8.55% |
| CCOC(=O)CNc1nc(Cl)nc(Nc2ccc(OC)cc2OC)n1 | 19.2% |
| O=C(/C=C/c1ccco1)NC1CCCC1 | 17.4% |
| COC(=O)C1=C(c2cccc(OCc3ccccc3)c2)C[C@@H]2CC[C@H]1N2C(=O)NNCc1ccccc1 | 10.8% |
| O=C(Nc1ccc(F)cc1)C(c1ccccc1)N1CCN(CC(=O)N2CCOCC2)CC1 (centres unmarked) | -52.1% |
| COc1ccc(OCC(=O)Nc2ccc3c(c2)nc(CCN2CCCC2)n3C)cc1 | -55% |
| COC(=O)c1[nH]c2ccccc2c1NC(=O)CN1CCC(C(N)=O)(N2CCCCC2)CC1 | -35.1% |
| Cc1ccc(-c2nnc(N(C)C(=O)c3ccncc3)s2)cn1 | 1.62% |
| CCOC(=O)c1c(NC(=O)CSc2nnc(-c3ccncc3)n2Cc2ccco2)sc(C)c1C | -19.3% |
| O=C(CN1CCN(c2ncc(C(F)(F)F)cc2Cl)CC1)NC(=O)NCc1ccccc1 | 4.2% |
